Values joined by “and” are separate entries in the source; they are usually repeats but may differ in a detail not shown here. Equal values may be shown once. This is part of a sample that, as a whole, favours compounds with a hit. Of some 79,000 tested, about 15% had one in any assay. More than one record can exist for a structure, and the calls need not agree. Active and inactive are the calls of the source. Rule as the data show it: active = growth inhibition above about 70%; inactive = the rest.
Key:
[1] = NCI Yeast Anticancer Drug Screen. Data for the mlh1 strain (AID 171);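 also: 0% = growth of vehicle-treated control cultures of the same strain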; conditions: S. cerevisiae mlh1 strain growth inhibition, stronger effect = higher value
Method in brief: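 Steps: expose the defined-mutant yeast strain to compound; expose a parallel culture to vehicle; measure growth; express compound effect as inhibition relative to the vehicle culture.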

[2] = NCI Yeast Anticancer Drug Screen. Data for the sgs1 strain (AID 173);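 also: 0% = growth of vehicle-only control cultures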; conditions: S. cerevisiae sgs1 mutant, stronger effect = higher value
Method in brief: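 Treat defined-mutant yeast with compound; measure growth; calculate inhibition relative to vehicle-treated cells.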

[3] = NCI Yeast Anticancer Drug Screen. Data for the mlh1 rad18 strain (AID 175); conditions: S. cerevisiae mlh1 rad18 strain growth inhibition, stronger effect = higher value
Method in brief: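 Test agents were incubated with a yeast strain of defined genotype (DNA damage repair defect). Inhibition of growth was derived by comparison with vehicle-exposed cultures.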

[4] = NCI Yeast Anticancer Drug Screen. Data for the rad52 strain (AID 147);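 also: 0% = growth of vehicle-treated control cultures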; conditions: S. cerevisiae rad52 mutant growth inhibition, stronger effect = higher value
Method in brief: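 Screen used a yeast mutant impaired in DNA repair. After compound exposure, growth was measured. Values reflect inhibition compared with vehicle-treated cells.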

[5] = NCI Yeast Anticancer Drug Screen. Data for the wt1 strain (AID 149);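 also: 0% = growth of vehicle-treated wt1 cultures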; conditions: S. cerevisiae wt1 strain (SPY 50644) growth inhibition, stronger effect = higher value
Method in brief: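 The wt1 strain was treated with compounds, and growth was compared with vehicle-treated cultures to give inhibition.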

[6] = NCI Yeast Anticancer Drug Screen. Data for the rad50EPP+ strain (AID 151);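 also: 0% = growth of vehicle-treated control cultures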; conditions: S. cerevisiae rad50 mutant strain, stronger effect = higher value
Method in brief: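 Exposing the rad50EPP+ strain to each compound, growth was compared with vehicle-only cultures to give inhibition.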

[7] = NCI Yeast Anticancer Drug Screen. Data for the rad50 strain (AID 155);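 also: 0% = growth of vehicle-only cultures of the same strain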; conditions: S. cerevisiae rad50 strain growth inhibition, stronger effect = higher value
Method in brief: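 Cells are treated with compound, grown, and their growth is then scored against vehicle-only cultures of the same repair-deficient yeast strain.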

[8] = NCI Yeast Anticancer Drug Screen. Data for the mec2-1 strain (AID 157); conditions: S. cerevisiae mec2-1 strain, stronger effect = higher value
Method in brief: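 Readout is yeast growth inhibition, normalised to vehicle-treated controls, in the mec2-1 strain exposed to compound.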

[9] = NCI Yeast Anticancer Drug Screen. Data for the rad14 strain (AID 159);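 also: 0% = growth of vehicle-treated control cultures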; conditions: S. cerevisiae rad14 strain growth inhibition, stronger effect = higher value
Method in brief: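 Readout: yeast growth inhibition, referenced to vehicle-only cultures. Strain bears a defined alteration in DNA damage repair.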

[10] = NCI Yeast Anticancer Drug Screen. Data for the sgs1 mgt1 strain (AID 161);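 also: 0% = growth of cultures given vehicle only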; conditions: S. cerevisiae sgs1 mgt1 strain, stronger effect = higher value
Method in brief: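 Percent growth inhibition was derived by comparing compound-exposed mutant yeast with vehicle-exposed cultures. The strain carries alterations in DNA damage repair.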

[11] = NCI Yeast Anticancer Drug Screen. Data for the CLN2oe strain (AID 163);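 also: 0% = growth of vehicle-only control cultures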; conditions: S. cerevisiae CLN2oe strain, stronger effect = higher value
Method in brief: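 Values reflect how much compound exposure reduced yeast growth, referenced to vehicle-exposed cells. Assay organism is a strain with a defined genetic change affecting cell-cycle control.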

[12] = NCI Yeast Anticancer Drug Screen. Data for the cln2 rad14 strain (AID 165);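 also: 0% = growth equal to vehicle treated cultures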; conditions: S. cerevisiae cln2 rad14 strain, stronger effect = higher value
Method in brief: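 Relative to vehicle controls, growth inhibition of compound-treated cln2 rad14 yeast was recorded.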

[13] = NCI Yeast Anticancer Drug Screen. Data for the bub3 strain (AID 167); conditions: S. cerevisiae bub3 mutant strain, stronger effect = higher value
Method in brief: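 Part of a panel of yeast mutants defective in DNA damage repair or cell cycle regulation. Each strain is grown with compound, and inhibition is calculated relative to solvent-treated cultures.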

[14] = NCI Yeast Anticancer Drug Screen. Data for the wt2 strain (AID 169);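 also: 0% = growth of vehicle-treated yeast cultures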; conditions: S. cerevisiae wt2 strain growth inhibition, stronger effect = higher value
Method in brief: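 Values express reduction in yeast growth under compound treatment, referenced to vehicle-treated cells.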

[15] = NCI Yeast Anticancer Drug Screen. Data for the rad18 strain (AID 177); conditions: S. cerevisiae rad18 mutant growth inhibition, stronger effect = higher value
Method in brief: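 A genetically defined yeast mutant impaired in DNA damage repair was treated with test compounds, then its growth was measured against cultures receiving vehicle alone.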

[16] = at 5.0 µM (retest, dose inferred, filed as 0.5)
[17] = at 50.0 µM (retest, dose inferred, filed as 5.0)

Measured: growth inhibition

O=Nn1c2ccccc2c2ccccc21
inactive: [1]; at 1.2 µM 27% | [1]; at 3.7 µM 27% | [1]; at 11.0 µM 19% | [1]; at 33.0 µM 56% | [2]; at 1.2 µM -3% | [2]; at 3.7 µM 5% | [2]; at 11.0 µM 10% | [2]; at 33.0 µM 7% | [2]; at 100.0 µM 66% | [3]; [16] -16% | [3]; [17] 16% | [3]; at 50.0 µM 21.5% and 15.5%
active: [1]; at 100.0 µM 93%

CN(C)c1ccc(/C=C/c2ccnc3ccccc23)cc1N
5% (inactive) and 89% (active): [13]; [17]
-13% (inactive) and 77% (active): [7]; [17]
13% (inactive) and 97% (active): [3]; [17]
81.8% (active) and 0.6% (inactive): [3]; at 50.0 µM
inactive: [4]; at 1.2 µM -6% | [4]; at 3.7 µM -8% | [4]; at 11.0 µM -10% | [4]; at 33.0 µM -5% | [4]; at 100.0 µM 5% | [5]; at 1.2 µM -2% | [5]; at 3.7 µM -4% | [5]; at 11.0 µM -9% | [5]; at 33.0 µM -15% | [5]; at 100.0 µM -7% | [6]; at 1.2 µM -7% | [6]; at 3.7 µM -4% | [6]; at 11.0 µM 5% | [6]; at 33.0 µM 29% | [6]; at 100.0 µM 56% | [7]; at 1.2 µM -5% | [7]; at 3.7 µM -10% | [7]; [16] -25% and -10% | [7]; at 11.0 µM -13% | [7]; at 33.0 µM 5% | [7]; at 50.0 µM 2.85% and -9.8% | [7]; at 100.0 µM 17% | [8]; at 1.2 µM -6% | [8]; at 3.7 µM -6% | [8]; [16] -1% and 4% | [8]; at 11.0 µM -7% | [8]; at 33.0 µM -4% | [8]; at 50.0 µM 32.1% and -2.55% | [8]; at 100.0 µM 14% | [9]; at 1.2 µM -7% | [9]; at 3.7 µM -7% | [9]; at 11.0 µM -8% | [9]; at 33.0 µM 3% | [9]; at 100.0 µM 17% | [10]; [16] -8% and -6% | [10]; at 50.0 µM 64.8% and 1.25% | [11]; at 1.2 µM -1% | [11]; at 3.7 µM -5% | [11]; at 11.0 µM -19% | [11]; at 33.0 µM -16% | [11]; at 100.0 µM -4% | [12]; [16] -6% and -8% | [12]; [17] 7% and 40% | [12]; at 50.0 µM -28.1% and -22.4% | [13]; at 1.2 µM -5% | [13]; at 3.7 µM -5% | [13]; [16] 3% and -7% | [13]; at 11.0 µM -8% | [13]; at 33.0 µM -6% | [13]; at 100.0 µM 20% | [14]; at 1.2 µM -5% | [14]; at 3.7 µM -8% | [14]; at 11.0 µM -10% | [14]; at 33.0 µM 6% | [14]; at 100.0 µM 52% | [1]; at 1.2 µM -3% | [1]; at 3.7 µM -3% | [1]; at 11.0 µM -1% | [1]; at 33.0 µM 7% | [1]; at 100.0 µM 42% | [2]; at 1.2 µM -3% | [2]; at 3.7 µM -2% | [2]; at 11.0 µM -3% | [2]; at 33.0 µM 20% | [2]; at 100.0 µM 64% | [3]; [16] -12% and 5% | [15]; at 1.2 µM -4% | [15]; at 3.7 µM -3% | [15]; at 11.0 µM -8% | [15]; at 33.0 µM 11% | [15]; at 100.0 µM 32%
43% (inactive) and 95% (active): [10]; [17]
-6% (inactive) and 94% (active): [8]; [17]
81.6% (active) and -6.75% (inactive): [13]; at 50.0 µM

Nc1nc2c(c(=O)[nH]1)NC(CCNc1ccc(C(=O)O)cc1)CN2 (centres undefined)
inactive: [4]; at 1.2 µM -2% | [4]; at 3.7 µM 1% | [4]; at 11.0 µM -5% | [4]; at 33.0 µM 2% | [4]; at 100.0 µM -5% | [5]; at 1.2 µM 1% | [5]; at 3.7 µM 1% | [5]; at 11.0 µM 2% | [5]; at 33.0 µM 1% | [5]; at 100.0 µM -1% | [6]; at 1.2 µM -3% | [6]; at 3.7 µM -4% | [6]; at 11.0 µM -3% | [6]; at 33.0 µM -2% | [6]; at 100.0 µM -5% | [7]; at 1.2 µM -3% | [7]; at 3.7 µM 2% | [7]; [16] 14% | [7]; at 11.0 µM -5% | [7]; at 33.0 µM -4% | [7]; [17] 12% | [7]; at 50.0 µM -12.1% | [7]; at 100.0 µM -1% | [8]; at 1.2 µM -1% | [8]; at 3.7 µM 2% | [8]; [16] 7% | [8]; at 11.0 µM 4% | [8]; at 33.0 µM 2% | [8]; [17] 18% | [8]; at 50.0 µM -35.5% | [8]; at 100.0 µM -13% | [9]; at 1.2 µM 0% | [9]; at 3.7 µM -6% | [9]; at 11.0 µM 2% | [9]; at 33.0 µM 3% | [9]; at 100.0 µM 6% | [10]; [16] 11% | [10]; [17] -2% | [10]; at 50.0 µM -0.75% | [11]; at 1.2 µM -2% | [11]; at 3.7 µM -3% | [11]; at 11.0 µM -3% | [11]; at 33.0 µM 1% | [11]; at 100.0 µM 2% | [12]; [16] 31% | [12]; [17] 39% | [12]; at 50.0 µM 2.45% | [13]; at 1.2 µM 2% | [13]; at 3.7 µM 2% | [13]; [16] -13% | [13]; at 11.0 µM 0% | [13]; at 33.0 µM -1% | [13]; [17] 6% | [13]; at 50.0 µM 6.15% | [13]; at 100.0 µM 24% | [14]; at 1.2 µM 0% | [14]; at 3.7 µM 2% | [14]; at 11.0 µM 1% | [14]; at 33.0 µM 0% | [14]; at 100.0 µM 3% | [1]; at 1.2 µM 0% | [1]; at 3.7 µM -1% | [1]; at 11.0 µM 0% | [1]; at 33.0 µM 0% | [1]; at 100.0 µM 15% | [2]; at 1.2 µM -2% | [2]; at 3.7 µM -3% | [2]; at 11.0 µM -4% | [2]; at 33.0 µM -6% | [2]; at 100.0 µM -3% | [3]; [16] 8% | [3]; [17] 28% | [3]; at 50.0 µM 4.25% | [15]; at 1.2 µM -3% | [15]; at 3.7 µM -5% | [15]; at 11.0 µM -10% | [15]; at 33.0 µM -22% | [15]; at 100.0 µM -29%
